From PubChem BioAssay (EPA / NIEHS)
“And” between values parts separate entries of the source, which are not always exact repeats. Identical values can stand only once. Records with an inconclusive call do not appear. Some compounds were tested as several samples or in several runs, with calls that do not always agree. The source made the active and inactive calls. The calls were made as follows, unless noted: active = hit-call score of the fitted dose curve at least 0.9, where 1 is the maximum; inactive = score below 0.9.

How the values were obtained:
[1] = target: Glucocorticoid receptor (Homo sapiens) (UniProt P04150); assay: ATG_GR_TRANS: Attagene TRANS-FACTORIAL HepG2 Assay for human Glucocorticoid Receptor (GR) (AID 2282978; active = hit-call score of the fitted dose curve at least 0.9, where 1 is the maximum;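 also: activators score as hits since higher reporter transcript over DMSO is fitted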); details: HepG2 Attagene TRANS GR reporter, mRNA transcription
Chain of Glucocorticoid receptor (Homo sapiens) (P04150 whole entry, looked up, the tested form may be a part): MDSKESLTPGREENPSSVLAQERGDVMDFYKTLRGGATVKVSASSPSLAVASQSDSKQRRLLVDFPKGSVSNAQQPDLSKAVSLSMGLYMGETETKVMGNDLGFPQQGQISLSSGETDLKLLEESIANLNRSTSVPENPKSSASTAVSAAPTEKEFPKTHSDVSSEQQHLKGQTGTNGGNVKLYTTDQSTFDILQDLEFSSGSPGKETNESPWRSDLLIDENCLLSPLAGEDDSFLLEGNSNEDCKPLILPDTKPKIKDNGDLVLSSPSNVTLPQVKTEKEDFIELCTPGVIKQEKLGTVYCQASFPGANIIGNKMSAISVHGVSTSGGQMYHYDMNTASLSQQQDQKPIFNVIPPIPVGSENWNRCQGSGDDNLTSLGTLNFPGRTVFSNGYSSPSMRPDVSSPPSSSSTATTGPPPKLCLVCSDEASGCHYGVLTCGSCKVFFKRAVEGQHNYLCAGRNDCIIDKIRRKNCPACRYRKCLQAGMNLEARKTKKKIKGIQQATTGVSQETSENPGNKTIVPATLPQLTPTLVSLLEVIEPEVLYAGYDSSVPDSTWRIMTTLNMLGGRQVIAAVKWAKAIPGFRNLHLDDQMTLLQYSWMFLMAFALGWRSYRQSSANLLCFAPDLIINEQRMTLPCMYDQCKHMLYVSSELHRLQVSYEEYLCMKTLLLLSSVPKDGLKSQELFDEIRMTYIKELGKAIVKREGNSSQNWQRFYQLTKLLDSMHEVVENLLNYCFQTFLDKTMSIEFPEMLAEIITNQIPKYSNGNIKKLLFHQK
Summary of the method: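 HepG2 cells transiently transfected with multiplexed reporter units in which chimeric NR-GAL4 proteins drive GAL4-UAS reporters; 24 h compound exposure. Reporter mRNA measured by RT-PCR, 6-FAM labelling, HpaI digestion and capillary electrophoresis; gain-of-signal fitted versus DMSO.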

[2] = target: Bile acid receptor (Homo sapiens) (UniProt Q96RI1); assay: ATG_FXR_TRANS: Attagene TRANS-FACTORIAL HepG2 Assay for Farnesoid X Receptor (FXR) (AID 2282979; active = hit-call score of the fitted dose curve at least 0.9, where 1 is the maximum;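 also: hits raise reporter mRNA above DMSO so AC50 marks FXR activation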); details: HepG2 Attagene TRANS FXR-GAL4 reporter transcription
Chain of Bile acid receptor (Homo sapiens) (Q96RI1 whole entry, looked up, the tested form may be a part): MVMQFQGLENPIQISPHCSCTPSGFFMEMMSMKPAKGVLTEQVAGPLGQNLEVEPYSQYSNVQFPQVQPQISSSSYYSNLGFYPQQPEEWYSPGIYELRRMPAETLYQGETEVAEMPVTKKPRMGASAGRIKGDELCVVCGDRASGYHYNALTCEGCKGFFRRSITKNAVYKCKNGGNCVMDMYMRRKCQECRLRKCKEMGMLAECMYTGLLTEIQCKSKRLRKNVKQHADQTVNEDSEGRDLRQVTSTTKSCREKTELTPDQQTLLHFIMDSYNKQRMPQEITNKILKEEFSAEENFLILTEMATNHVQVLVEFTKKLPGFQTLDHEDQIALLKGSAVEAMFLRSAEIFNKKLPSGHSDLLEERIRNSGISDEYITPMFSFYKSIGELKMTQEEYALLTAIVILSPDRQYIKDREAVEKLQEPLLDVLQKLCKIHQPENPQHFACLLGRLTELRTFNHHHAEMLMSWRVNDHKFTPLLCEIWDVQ
Summary of the method: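 Reporter transcripts from transfected HepG2 cells were measured 24 h after dosing, using RT-PCR with capillary electrophoresis of 6-FAM-labelled fragments. The read-out reflects activity of exogenous FXR-Gal4 chimera on GAL4-UAS units, with induction relative to DMSO.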

[3] = target: Oxysterols receptor LXR-alpha (Homo sapiens) (UniProt Q13133); assay: ATG_LXRa_TRANS: Attagene TRANS-FACTORIAL HepG2 Assay for human Liver X Receptor alpha (LXRa) (AID 2282980; active = hit-call score of the fitted dose curve at least 0.9, where 1 is the maximum); details: HepG2 Attagene TRANS reporter, LXRa transactivation
Chain of Oxysterols receptor LXR-alpha (Homo sapiens) (Q13133 whole entry, looked up, the tested form may be a part): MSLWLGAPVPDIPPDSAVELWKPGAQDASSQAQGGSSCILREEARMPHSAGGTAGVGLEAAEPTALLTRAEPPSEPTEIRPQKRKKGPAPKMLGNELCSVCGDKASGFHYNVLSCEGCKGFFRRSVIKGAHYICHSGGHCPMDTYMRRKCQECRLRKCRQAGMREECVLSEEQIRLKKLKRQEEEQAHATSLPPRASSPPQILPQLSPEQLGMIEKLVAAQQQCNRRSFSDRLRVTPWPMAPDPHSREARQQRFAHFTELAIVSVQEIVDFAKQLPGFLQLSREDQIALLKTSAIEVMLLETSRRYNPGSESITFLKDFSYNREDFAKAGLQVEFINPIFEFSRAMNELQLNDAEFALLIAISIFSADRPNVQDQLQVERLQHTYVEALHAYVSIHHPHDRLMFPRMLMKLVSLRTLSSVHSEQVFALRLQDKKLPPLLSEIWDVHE
Summary of the method: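 Chemical-induced reporter mRNA measured by RT-PCR with fluorescent labelling and capillary electrophoresis after 24 h dosing of transiently transfected HepG2 cells expressing exogenous NR-Gal4 chimeras; increases scored against DMSO baseline.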

[4] = target: Oxysterols receptor LXR-beta (Homo sapiens) (UniProt P55055); assay: ATG_LXRb_TRANS: Attagene TRANS-FACTORIAL HepG2 Assay for human Liver X Receptor beta (LXRb) (AID 2282981; active = hit-call score of the fitted dose curve at least 0.9, where 1 is the maximum); details: HepG2 Attagene TRANS GAL4-LXRb reporter, mRNA
Chain of Oxysterols receptor LXR-beta (Homo sapiens) (P55055 whole entry, looked up, the tested form may be a part): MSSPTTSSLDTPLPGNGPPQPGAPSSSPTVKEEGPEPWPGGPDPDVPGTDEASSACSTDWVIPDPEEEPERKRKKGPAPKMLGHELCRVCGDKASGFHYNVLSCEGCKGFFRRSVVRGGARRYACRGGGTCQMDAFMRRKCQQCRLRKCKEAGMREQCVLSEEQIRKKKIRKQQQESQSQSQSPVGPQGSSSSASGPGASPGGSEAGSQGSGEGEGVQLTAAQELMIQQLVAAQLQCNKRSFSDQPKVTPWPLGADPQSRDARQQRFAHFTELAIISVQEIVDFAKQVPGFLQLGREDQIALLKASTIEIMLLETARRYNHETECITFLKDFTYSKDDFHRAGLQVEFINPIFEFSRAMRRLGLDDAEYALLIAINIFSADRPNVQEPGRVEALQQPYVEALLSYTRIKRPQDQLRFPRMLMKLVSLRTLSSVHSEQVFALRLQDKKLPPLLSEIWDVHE
Summary of the method: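 After 24 h of chemical treatment, transfected HepG2 cells yield total RNA; reporter cDNA is PCR-amplified, FAM-labelled, HpaI-cut and run on capillary electrophoresis. Signal reflects chimeric LXRb-Gal4 activity on GAL4-UAS reporters.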

[5] = ATG_M_06_TRANS: Attagene TRANS-FACTORIAL HepG2 Assay for M06 Transcription Factor (Internal Marker) (AID 2282983; active = hit-call score of the fitted dose curve at least 0.9, where 1 is the maximum;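 also: reporter transcript level by RT-PCR then capillary electrophoresis fluorescence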); details: HepG2 Attagene TRANS M06 internal marker reporter
Summary of the method: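 Background-control reporter readout: after 24 h chemical exposure of transiently transfected HepG2 (GAL4-UAS reporter units), mRNA quantified by RT-PCR with fluorescent labeling and capillary electrophoresis. Gain-of-signal fitting against DMSO baseline.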

[6] = ATG_M_32_TRANS: Attagene TRANS-FACTORIAL HepG2 Assay for M32 Transcription Factor (Internal Marker) (AID 2282984; active = hit-call score of the fitted dose curve at least 0.9, where 1 is the maximum;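 also: transcript level of a background control reporter unit measured by RT-PCR and capillary electrophoresis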); details: HepG2 Attagene TRANS M32 internal marker reporter
Summary of the method: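 Cell-based TRANS-format assay in HepG2: exogenous chimeric GAL4 reporter units transiently expressed, compounds applied 24 h. Reporter mRNA detected by RT-PCR plus capillary electrophoresis; this readout is an internal background marker.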

[7] = target: Nuclear receptor subfamily 4 group A member 2 (Homo sapiens) (UniProt P43354); assay: ATG_NURR1_TRANS: Attagene TRANS-FACTORIAL HepG2 Assay for human Nuclear Receptor Related Protein 1 (NURR1) (AID 2282985; active = hit-call score of the fitted dose curve at least 0.9, where 1 is the maximum); details: HepG2 Attagene TRANS reporter, mRNA readout
Chain of Nuclear receptor subfamily 4 group A member 2 (Homo sapiens) (P43354 whole entry, looked up, the tested form may be a part): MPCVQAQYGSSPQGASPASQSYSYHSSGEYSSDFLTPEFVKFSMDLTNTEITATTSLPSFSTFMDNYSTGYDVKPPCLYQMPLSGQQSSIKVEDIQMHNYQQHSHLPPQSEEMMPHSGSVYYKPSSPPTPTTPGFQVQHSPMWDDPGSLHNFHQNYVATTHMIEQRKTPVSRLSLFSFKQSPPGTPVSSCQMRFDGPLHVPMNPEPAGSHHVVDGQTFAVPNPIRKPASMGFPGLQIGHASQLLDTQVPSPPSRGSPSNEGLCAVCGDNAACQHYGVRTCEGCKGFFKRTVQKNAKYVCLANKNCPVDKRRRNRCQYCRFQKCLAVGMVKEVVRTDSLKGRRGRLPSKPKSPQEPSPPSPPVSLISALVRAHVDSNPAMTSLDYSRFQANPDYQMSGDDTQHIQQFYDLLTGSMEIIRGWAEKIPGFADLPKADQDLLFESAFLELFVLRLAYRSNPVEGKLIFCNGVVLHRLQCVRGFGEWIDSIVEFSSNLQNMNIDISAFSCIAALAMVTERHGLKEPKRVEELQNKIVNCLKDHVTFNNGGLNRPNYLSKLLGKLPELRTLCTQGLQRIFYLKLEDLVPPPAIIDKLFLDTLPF
Summary of the method: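 Measures transcriptional activation by an exogenous NR-Gal4 chimera in transfected HepG2 liver cells. After 24 h, reporter RNA is reverse-transcribed, amplified and resolved by capillary electrophoresis; DMSO defines baseline.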

[8] = target: Transcriptional activator Myb (Homo sapiens) (UniProt P10242); assay: ATG_Myb_CIS: Attagene CIS-FACTORIAL HepG2 Assay for human Myeloblastosis (Myb) Proto-Oncogene Transcription Factor (AID 2282986); details: HepG2 Attagene CIS-FACTORIAL Myb reporter transcription; actives raise or lower the signal
Chain of Transcriptional activator Myb (Homo sapiens) (P10242 whole entry, looked up): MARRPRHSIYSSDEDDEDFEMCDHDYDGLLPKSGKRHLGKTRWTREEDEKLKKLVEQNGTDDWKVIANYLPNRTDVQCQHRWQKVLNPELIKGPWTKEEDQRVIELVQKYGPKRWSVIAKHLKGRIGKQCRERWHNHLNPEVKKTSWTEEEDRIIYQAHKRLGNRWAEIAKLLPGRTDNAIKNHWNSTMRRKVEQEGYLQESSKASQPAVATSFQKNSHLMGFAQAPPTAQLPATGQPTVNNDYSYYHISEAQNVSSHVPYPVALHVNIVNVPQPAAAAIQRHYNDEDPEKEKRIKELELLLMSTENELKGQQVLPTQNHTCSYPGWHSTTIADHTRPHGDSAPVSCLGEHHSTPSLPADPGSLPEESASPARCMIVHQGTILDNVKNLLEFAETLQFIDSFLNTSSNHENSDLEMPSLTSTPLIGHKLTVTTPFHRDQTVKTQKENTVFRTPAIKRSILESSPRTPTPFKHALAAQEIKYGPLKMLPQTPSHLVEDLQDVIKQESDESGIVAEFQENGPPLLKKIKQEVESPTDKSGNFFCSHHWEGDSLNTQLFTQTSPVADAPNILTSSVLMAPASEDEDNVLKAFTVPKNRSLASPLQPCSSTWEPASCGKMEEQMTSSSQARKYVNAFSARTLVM
Summary of the method: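 HepG2 cells were transiently transfected with cis-regulated multiple reporter transcription units reflecting endogenous Myb activity, then exposed to compound for 24 hours. Reporter mRNA was measured by RT-PCR with capillary electrophoresis; bidirectional fitting versus DMSO baseline.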

[9] = target: Nuclear respiratory factor 1 (Homo sapiens) (UniProt Q16656); assay: ATG_NRF1_CIS: Attagene CIS-FACTORIAL HepG2 Assay for human Nuclear Respiratory Factor 1 (NRF1) Orphan Gene (AID 2282987); details: HepG2 NRF1 cis-element reporter, Attagene multiplex; actives raise or lower the signal
Summary of the method: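 HepG2 cells transiently transfected with multiple reporter transcription units under cis-regulatory promoter control, so endogenous transcription-factor activity is read. After 24 h compound exposure, reporter mRNA quantified by RT-PCR, fluorescent labelling, HpaI digestion and capillary electrophoresis; bidirectional fitting versus DMSO.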

[10] = ATG_NFI_CIS: Attagene CIS-FACTORIAL HepG2 Assay for human Nuclear Factor I (NFI) (AID 2282989); details: HepG2 cis-regulatory reporter, NFI response element transcription; actives raise or lower the signal
Summary of the method: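 Multiplexed cis-reporter system in human HepG2 cells reports native TF activity as reporter mRNA induction 24 h post-dose. Fragments labelled with 6-FAM, HpaI-digested and resolved by capillary electrophoresis; activity fitted both directions versus DMSO.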

[11] = target: Myc proto-oncogene protein (Homo sapiens) (UniProt P01106); assay: ATG_Myc_CIS: Attagene CIS-FACTORIAL HepG2 Assay for human Myelocytomatosis (Myc) Proto-Oncogene Transcription Factor (AID 2282990); details: HepG2, Attagene cis-reporter transcription factor activity; actives raise or lower the signal
Chain of Myc proto-oncogene protein (Homo sapiens) (P01106 whole entry, looked up, the tested form may be a part): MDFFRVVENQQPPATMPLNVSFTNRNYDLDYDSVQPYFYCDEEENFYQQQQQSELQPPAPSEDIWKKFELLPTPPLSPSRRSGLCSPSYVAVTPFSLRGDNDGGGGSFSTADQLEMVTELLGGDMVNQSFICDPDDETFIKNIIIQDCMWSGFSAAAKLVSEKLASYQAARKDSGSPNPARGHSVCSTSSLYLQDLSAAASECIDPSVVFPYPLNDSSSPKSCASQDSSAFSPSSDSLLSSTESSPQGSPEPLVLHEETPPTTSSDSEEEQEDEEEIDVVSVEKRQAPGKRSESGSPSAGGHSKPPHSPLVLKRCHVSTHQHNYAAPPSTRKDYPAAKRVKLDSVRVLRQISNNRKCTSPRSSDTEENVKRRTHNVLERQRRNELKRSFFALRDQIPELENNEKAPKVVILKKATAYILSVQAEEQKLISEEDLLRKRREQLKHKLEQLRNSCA
Summary of the method: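 After 24 h chemical treatment of HepG2 cells carrying multiplexed cis-regulated reporter constructs, reporter transcripts quantified by RT-PCR and capillary electrophoresis of fluorescent fragments. Gain or loss fitted against DMSO baseline.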

[12] = ATG_NF_kB_CIS: Attagene CIS-FACTORIAL HepG2 Assay for human Nuclear Factor Kappa B (NF-kB) (AID 2282991); details: HepG2 Attagene cis-factorial NF-kB reporter mRNA; actives raise or lower the signal
Summary of the method: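 HepG2 cells transiently transfected with multiplexed cis-element reporter units measuring endogenous transcription factor activity; reporter mRNA read 24 h after dosing by RT-PCR, fluorescent labelling, HpaI digestion and capillary electrophoresis. Bidirectional fit against DMSO baseline.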

[13] = ATG_NRF2_ARE_CIS: Attagene CIS-FACTORIAL HepG2 Assay for human Nuclear Factor Erythroid 2 Related Factor 2 (NFR2) response to Antioxidant Response Elements (ARE) (AID 2282992); details: HepG2 Attagene ARE/NRF2 reporter, transcription factor activity; actives raise or lower the signal;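 as to AC50: reporter mRNA level measured by RT-PCR and capillary electrophoresis fluorescence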
Summary of the method: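 Endogenous transcription factor activity in human liver HepG2 cells is tracked via a cis-element-driven reporter within a multiplexed set. mRNA induction is read by RT-PCR and capillary electrophoresis after 24 h, with DMSO as baseline.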

[14] = ATG_Oct_MLP_CIS: Attagene CIS-FACTORIAL HepG2 Assay for human Octamer-Binding Transcription Factor (Oct) (AID 2282993); details: HepG2 Attagene cis-factorial Oct reporter, mRNA; actives raise or lower the signal
Summary of the method: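 After 24 h compound exposure, transfected HepG2 cells were lysed for total RNA; reporter-specific cDNA was PCR-amplified, fluorescently labelled and sized by capillary electrophoresis. Bidirectional curve fitting used DMSO as baseline.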

[15] = target: Cellular tumor antigen p53 (Homo sapiens) (UniProt P04637); assay: ATG_p53_CIS: Attagene CIS-FACTORIAL HepG2 Assay for human p53 Transcription Factor (AID 2282994); details: HepG2 p53 cis-element reporter, Attagene mRNA; actives raise or lower the signal
Chain of Cellular tumor antigen p53 (Homo sapiens) (P04637 whole entry, looked up, the tested form may be a part): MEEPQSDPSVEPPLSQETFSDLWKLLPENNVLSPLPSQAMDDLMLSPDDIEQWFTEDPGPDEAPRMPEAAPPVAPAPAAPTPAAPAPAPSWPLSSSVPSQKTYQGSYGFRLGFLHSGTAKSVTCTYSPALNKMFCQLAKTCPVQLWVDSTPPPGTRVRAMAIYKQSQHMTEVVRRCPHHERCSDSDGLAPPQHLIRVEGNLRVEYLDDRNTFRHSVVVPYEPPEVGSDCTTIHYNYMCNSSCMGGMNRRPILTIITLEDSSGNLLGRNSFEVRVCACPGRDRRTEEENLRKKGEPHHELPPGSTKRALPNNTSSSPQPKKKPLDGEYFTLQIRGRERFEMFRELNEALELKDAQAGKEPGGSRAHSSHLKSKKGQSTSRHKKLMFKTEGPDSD
Summary of the method: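 Steps: transfect HepG2 with multiplexed cis reporter constructs; dose chemicals 24 h; extract RNA, reverse-transcribe, PCR-amplify reporter sequences; FAM-label, HpaI-digest, resolve fragments by CE. Activity fitted both directions relative to DMSO.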

[16] = BSK_3C_TissueFactor: BioMAP Diversity Plus: 3C Assay for Tissue Factor Biomarker Activity (AID 2282997); details: BioMAP 3C HUVEC, tissue factor biomarker readout; actives raise or lower the signal
Summary of the method: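 Tissue factor on primary human umbilical vein endothelium was read by ELISA 24 h after dosing, gain or loss relative to DMSO. Cytotoxicity ran alongside via SRB (0.1%, TCA-fixed, 560 nm).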

[17] = BSK_3C_uPAR: BioMAP Diversity Plus: 3C Assay for Urokinase-type plasminogen activator receptor (uPAR) Biomarker Activity (AID 2282998); details: BioMAP 3C HUVEC, uPAR biomarker ELISA; actives raise or lower the signal
Summary of the method: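 Values derive from bidirectional curve fitting relative to DMSO, which served as baseline of activity. uPAR was measured by ELISA in human umbilical vein endothelial primary cultures 24 h after compound addition.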

[18] = BSK_3C_VCAM1: BioMAP Diversity Plus: 3C Assay for Vascular cell adhesion molecule 1 (VCAM1) Biomarker Activity (AID 2282999); details: BioMAP 3C HUVEC, VCAM1 ELISA, cytokine-stimulated; actives raise or lower the signal
Summary of the method: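 Activity fitted in both directions relative to DMSO, with ELISA measurement of the surface marker on primary HUVEC (3C) at 24 h post-treatment; parallel SRB staining (0.1% SRB, TCA-fixed, 560 nm) flagged overt cytotoxicity.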

[19] = target: Estrogen-related receptor gamma (Homo sapiens) (UniProt P62508); assay: ATG_ERRg_TRANS: Attagene TRANS-FACTORIAL HepG2 Assay for human Estrogen-Related Receptor gamma (ERRg) (AID 2282977; active = hit-call score of the fitted dose curve at least 0.9, where 1 is the maximum;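 also: hits increase reporter signal over DMSO so potencies reflect activators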); details: HepG2 Attagene TRANS reporter, ERRg transactivation
Summary of the method: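 Exogenous NR-Gal4 chimera activity was assessed in HepG2 cells bearing transfected GAL4-UAS reporters. After 24 h dosing, total RNA underwent RT-PCR, fluorescent primer extension and HpaI digestion before capillary electrophoresis, with gain of signal scored against DMSO.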

[20] = target: Hepatocyte nuclear factor 4-alpha (Homo sapiens) (UniProt P41235); assay: ATG_HNF4a_TRANS: Attagene TRANS-FACTORIAL HepG2 Assay for human Hepatocyte Nuclear Factor 4 alpha (HNF4a) (AID 2282982; active = hit-call score of the fitted dose curve at least 0.9, where 1 is the maximum); details: HepG2 HNF4a transactivation reporter, mRNA readout
Chain of Hepatocyte nuclear factor 4-alpha (Homo sapiens) (P41235 whole entry, looked up): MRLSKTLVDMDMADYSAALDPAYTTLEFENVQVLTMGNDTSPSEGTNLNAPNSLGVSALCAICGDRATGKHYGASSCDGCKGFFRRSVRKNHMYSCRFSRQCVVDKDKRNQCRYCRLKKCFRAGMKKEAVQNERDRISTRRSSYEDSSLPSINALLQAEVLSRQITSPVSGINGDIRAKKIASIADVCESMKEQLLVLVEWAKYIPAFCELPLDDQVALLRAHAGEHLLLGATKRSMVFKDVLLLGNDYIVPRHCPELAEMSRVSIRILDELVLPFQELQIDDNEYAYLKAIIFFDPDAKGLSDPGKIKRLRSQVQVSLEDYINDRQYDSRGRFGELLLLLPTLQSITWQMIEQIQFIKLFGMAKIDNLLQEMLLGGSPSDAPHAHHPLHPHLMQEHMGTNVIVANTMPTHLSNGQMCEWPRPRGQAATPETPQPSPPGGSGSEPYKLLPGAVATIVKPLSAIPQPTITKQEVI
Summary of the method: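 Multiplexed reporter assay: transfected HepG2, 24 h exposure, total RNA → oligo(dT) RT → PCR → 6-FAM extension → HpaI digest → CE fluorescence. DMSO = negative control.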

SMILES: O=S(=O)(O)C(F)(F)C(F)(F)C(F)(F)C(F)(F)C(F)(F)C(F)(F)F
- outcome [1]: inactive
- outcome [2]: inactive
- outcome [3]: inactive
- outcome [4]: inactive
- outcome [5]: inactive
- outcome [6]: inactive
- outcome [7]: inactive
- outcome [8]: inactive
- outcome [9]: inactive
- outcome [10]: inactive
- outcome [11]: inactive
- outcome [12]: inactive
- AC50 [13]: 132 µM (active) [middle of 4 runs]
- outcome [14]: inactive
- outcome [15]: inactive
- outcome [16]: inactive
- outcome [17]: inactive
- outcome [18]: inactive

SMILES: CC(C)(O)C(=O)Nc1ccc([N+](=O)[O-])c(C(F)(F)F)c1
- outcome [19]: inactive
- outcome [3]: inactive
- outcome [4]: inactive
- outcome [20]: inactive
- outcome [5]: inactive
- outcome [6]: inactive
- outcome [7]: inactive
- outcome [8]: inactive
- outcome [9]: inactive
- outcome [10]: inactive
- outcome [11]: inactive
- AC50 [13]: 45.1 µM (active) and 15.9 µM (active) and 54.5 µM (active)
- outcome [13]: inactive
- outcome [15]: inactive
- outcome [16]: inactive
- outcome [17]: inactive
- outcome [18]: inactive

SMILES: CCC(C)(c1ccc(O)cc1)c1ccc(O)cc1
- outcome [19]: inactive
- outcome [2]: inactive
- outcome [3]: inactive
- outcome [4]: inactive
- outcome [20]: inactive
- outcome [5]: inactive
- outcome [6]: inactive
- outcome [7]: inactive
- outcome [8]: inactive
- outcome [9]: inactive
- AC50 [10]: 53 µM (active)
- outcome [10]: inactive
- outcome [11]: inactive
- AC50 [12]: 44.8 µM (active)
- outcome [12]: inactive
- AC50 [15]: 53.6 µM (active) and 33.4 µM (active) and 45.8 µM (active)
- outcome [15]: inactive
- outcome [16]: inactive
- AC50 [17]: 32.8 µM (active)
- outcome [18]: inactive
